Bioassay records deposited in PubChem BioAssay by several laboratories.
The list is not random: actives were taken first. Their share in the collection is about 1.5%.
PKA kinase inh – PKA (human) kinase inhibition; P17612; PKA Kemptide phosphorylation, Kinase-Glo ATP luminescence; inhibition, % at 6 µM; 65,000 tested, 0.1% active;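 active = inhibition above the screen-wide mean inhibition plus 3 SD, cut at about 21% in these data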
PLK1 kinase inh – blocks human PLK1 kinase activity; P53350; recombinant PLK1 kinase, TR-FRET peptide phosphorylation; inhibition, % at 10 µM; 97,000 tested, 0.53% active;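 active = inhibition of 50% or more in the single-concentration screen; inactive = inhibition below 50%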;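 note: 0% = DMSO max control and 100% = H-89 dihydrochloride min control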
FAK inh – blocks human focal adhesion kinase activity; biochemical FAK kinase activity assay; 97,000 tested, 0.84% active; inhibition, %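 (tested at 7 µM)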;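 note: 0% = DMSO and 100% = reference compound high control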
JNK3 inh – JNK3 (human) kinase inhibition; P53779; purified JNK3 kinase activity, HTS; inhibition, % at 8 µM; 60,000 tested, 0.61% active; in the data active = inhibition above about 17%;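 note: 0% = DMSO and 100% = reference inhibitor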
Target sequence (P53779 whole entry, looked up): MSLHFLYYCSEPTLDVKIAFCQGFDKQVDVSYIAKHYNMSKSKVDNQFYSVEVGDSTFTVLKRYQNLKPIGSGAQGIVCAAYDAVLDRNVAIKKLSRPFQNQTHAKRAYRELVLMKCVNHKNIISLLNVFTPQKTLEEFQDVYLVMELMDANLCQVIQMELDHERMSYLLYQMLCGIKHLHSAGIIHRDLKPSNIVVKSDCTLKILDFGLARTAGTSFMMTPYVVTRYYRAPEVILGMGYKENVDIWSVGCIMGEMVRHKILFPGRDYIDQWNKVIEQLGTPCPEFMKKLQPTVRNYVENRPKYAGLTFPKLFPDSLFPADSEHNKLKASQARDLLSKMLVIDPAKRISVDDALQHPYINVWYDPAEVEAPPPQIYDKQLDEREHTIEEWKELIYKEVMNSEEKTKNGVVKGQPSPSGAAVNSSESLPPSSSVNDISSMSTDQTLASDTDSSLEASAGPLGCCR
ROCK2 inh – inhibitors of human Rho kinase 2; inhibition, % at 6 µM; 60,000 tested, 0.35% active; purified ROCK2, Kinase-Glo ATP depletion luminescence; O75116;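 active = inhibition above the screen-wide mean inhibition plus 3 SD, cut at about 18% in these data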;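 note: plate controls were DMSO wells for no effect and Y-27632 control wells after no-enzyme background subtraction for full effect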
Plk1 PBD FP – blocks phosphopeptide binding to human Plk1 polo box domain. AID 693. Plk1 PBD phosphopeptide binding, fluorescence polarization. inhibition, %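 (tested at about 20 µM)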. P53350. 97,000 tested, 0.13% active; in the data active = inhibition above about 34%, passing the limit was not always enough
FAK inh conf – confirmation of human focal adhesion kinase (FAK) inhibitors. shares compounds with FAK inh. FAK kinase biochemical inhibition assay. inhibition, % at 7 µM. 750 tested, 28% active. AID 794
An asterisk follows results filed as active; . = no result shown. Cut-off read from the data, not from the text of the source, unless noted: active = inhibition above about 19%; inactive = the rest.

SMILES | PKA kinase inh | PLK1 kinase inh | FAK inh | JNK3 inh | ROCK2 inh | Plk1 PBD FP | FAK inh conf
N#Cc1c(-c2ccccc2)c(-c2ccccc2)nn(CC(=O)NNC(=O)Nc2ccc(Cl)c(Cl)c2)c1=O | . | -7.3 | 3.0 | . | . | 8.3 | .
Cc1cccc(Nc2nc(NC(C)C)nc(Oc3ccc(=O)n(C)n3)n2)c1 | -10.4 | -4.6 | -0.2 | -0.1 | -7.4 | 8.3 | .
CCC(Sc1nc(N)cc(N)n1)C(=O)O (stereo not given) | . | -4.4 | -0.9 | . | . | -3.3 | .
COc1ccc(-n2c(NC(=O)c3ccco3)c(C#N)c3nc4ccccc4nc32)cc1 | 8.5 | -7.3 | 20.9* | 8.9 | 3.5 | 11.6 | -3.8
CCOc1cccc(CNc2ccc(O)cc2)c1OCc1ccc(Cl)cc1Cl | . | -9.7 | 29.1* | . | . | 2.2 | -0.5
COCc1nc2ccccc2n1CCOc1ccccc1OC | 1.8 | -9.6 | -5.4 | -1.4 | 3.1 | 3.0 | .
Cc1cc(C)n2nc(SCc3cc(=O)n4c(C)cccc4n3)nc2n1 | 10.3 | . | . | . | . | . | .
O=C(CSc1nc(O)c(C2CCCCC2)c(=O)[nH]1)Nc1ccc(Cl)cc1 | -0.2 | . | . | 0.0 | -2.8 | . | .
CCOc1ccc(-c2nnc3sc(COc4ccc(C)cc4)nn23)cc1 | 1.8 | 2.1 | -1.7 | 0.2 | 8.7 | -23.1 | .
CCn1c(SCC(=O)Nc2ccc3c(c2)c2ccccc2n3CC)nnc1-c1ccco1 | -6.3 | -13.4 | 29.7* | -8.3 | -11.2 | 25.3 | 1.7
CC(C)C(=O)Nc1ccc(N2CCCC2)cc1 | . | -7.0 | 5.5 | . | . | -13.7 | .
O=C(Oc1ccc(-c2cnc3ccccc3n2)cc1)c1cccc([N+](=O)[O-])c1 | . | -14.2 | -0.5 | . | . | 4.4 | .
COc1ccc(-n2c(=S)[nH]c3cc(C(=O)NCc4ccco4)ccc3c2=O)cc1OC | 1.6 | -12.6 | -0.6 | 2.1 | 1.7 | -14.6 | .
O=C1c2ccccc2C(=O)C1c1ccncc1 | -5.7 | 11.3 | 25.1* | 50.7* | -0.5 | -20.6 | 7.4
O=C(Nc1ccccc1N1CCCCC1)c1ccco1 | . | -6.3 | 23.7* | . | . | 5.1 | 9.1
O=C1Cc2ccccc2C(=O)N1Cc1ccccc1 | . | -1.6 | 53.8* | . | . | -7.8 | 28.2*
COC(=O)c1sc2cnccc2c1N | 16.6 | 31.0 | 24.3* | 2.6 | 42.4* | 2.6 | 5.0
CCOc1ccc2nc(NC3=NC(C)(C)C=C(C)N3)nc(C)c2c1 | . | -6.8 | 0.6 | . | . | -20.6 | .
Cc1ccc(-c2n[nH]c(=S)n2/N=C/C=C\c2ccccc2[N+](=O)[O-])cc1 | . | -15.8 | 29.1* | . | . | -12.4 | 15.1
CCOC(=O)C1=C(c2ccccc2)OC(N)=C(C#N)C1c1cccs1 (stereo not given) | . | -10.0 | 25.8* | . | . | -25.9 | 20.0*
N#Cc1ccccc1/C=N/Nc1nc(-c2ccccc2)c2cc(Cl)ccc2n1 | . | -11.4 | 50.1* | . | . | -4.0 | 34.2*
CCOC(=O)C1CCN(c2nc3cc(OC)ccc3cc2C#N)CC1 | 0.4 | -2.3 | 19.2* | 4.3 | 2.7 | -2.0 | 0.3
COC(=O)c1c(C)[nH]c(O)c1C=Nc1ccc(C(C)C)cc1 | . | -5.5 | 29.2* | . | . | -20.2 | 10.0
O=C(Nc1ccccc1)c1[nH]ncc1[N+](=O)[O-] | . | -13.5 | -1.4 | . | . | -22.1 | .
CCCCCCCC(=O)Nc1ccc(C(=O)N/N=C/c2cccc([N+](=O)[O-])c2)cc1 | . | -5.6 | 33.6* | . | . | 11.8 | 16.9
SMILES | PKA kinase inh | PLK1 kinase inh | FAK inh | JNK3 inh | ROCK2 inh | Plk1 PBD FP | FAK inh conf
O=C1NC(=S)N/C1=C/c1ccc(-c2c(Br)cc([N+](=O)[O-])cc2Br)o1 | . | -18.5 | 35.6* | . | . | -3.1 | 10.8
c1ccc(CNc2ncnc3sc4c(c23)CCC4)nc1 | . | -9.8 | 19.6* | . | . | -20.8 | 2.6
COc1ccc(/C=N/NC(=O)c2ccn[nH]2)cc1COc1ccc(Cl)cc1Cl | . | -10.2 | 21.2* | . | . | 13.0 | 7.9
CCC(C)(C)NC(=O)CN(C(=O)CCC(=O)Nc1ccccn1)c1ccc(F)c(Cl)c1 | . | 11.1 | -0.5 | . | . | -7.1 | .
CCN1CCN(c2ccc(NC(=O)Cc3ccccc3)cc2)CC1 | -6.5 | -5.7 | 6.6 | -3.4 | -1.0 | 11.6 | .
O=C(O)c1ccccc1OCCOCCOc1ccccc1C(=O)O | 10.2 | -12.4 | 38.4* | -0.6 | 12.4 | 5.0 | 33.6*
O=C(CNC(=O)c1ccco1)OCC(=O)c1ccc2c(c1)CCCC2 | -2.1 | -18.8 | 26.9* | 4.9 | 0.5 | -33.4 | -2.8
Cc1ccc(-n2nc3ccc(NC(=O)c4ccc5c(c4)OCO5)cc3n2)cc1 | . | -4.3 | 25.4* | . | . | -0.1 | 15.2
CCCC(=O)Nc1ccc(N2CCN(C(=O)c3cccs3)CC2)cc1 | 7.0 | -16.1 | -1.6 | 3.6 | -5.8 | -1.8 | .
CN1CCN(CC(=O)n2c3c(c4ccccc42)CCCC3)CC1 | -2.2 | -0.8 | 20.0* | 2.3 | -2.8 | 25.2 | 1.6
O=C1CN(C(=O)CN2CCCC2)C(c2ccccc2)c2cc(Br)ccc2N1 (stereo not given) | 2.2 | -8.3 | -3.4 | 2.0 | 8.6 | 2.4 | .
